# Test results: PMC7862700, “An all-to-all approach to the identification of sequence-specific readers for epigenetic DNA modifications on cytosine”
# How the values were obtained:
# Test in all cases: DAPPL (digital affinity profiling via proximity ligation, sequencing); 10 mM Tris-HCl pH 7.5, 50 mM NaCl, 1 mM DTT, 4% glycerol, room temperature, 30 min; GST-TFs on glutathione beads, 16-mer random dsDNA library, 0.1% formaldehyde crosslink after washing; high values mean tight binding
# FLI1 = target: T1, FLI1 (Homo sapiens, UniProt Q01543 1-452); settings: protein: recombinant; tags: N-terminal GST; dsDNA, one strand shown
# T1 sequence: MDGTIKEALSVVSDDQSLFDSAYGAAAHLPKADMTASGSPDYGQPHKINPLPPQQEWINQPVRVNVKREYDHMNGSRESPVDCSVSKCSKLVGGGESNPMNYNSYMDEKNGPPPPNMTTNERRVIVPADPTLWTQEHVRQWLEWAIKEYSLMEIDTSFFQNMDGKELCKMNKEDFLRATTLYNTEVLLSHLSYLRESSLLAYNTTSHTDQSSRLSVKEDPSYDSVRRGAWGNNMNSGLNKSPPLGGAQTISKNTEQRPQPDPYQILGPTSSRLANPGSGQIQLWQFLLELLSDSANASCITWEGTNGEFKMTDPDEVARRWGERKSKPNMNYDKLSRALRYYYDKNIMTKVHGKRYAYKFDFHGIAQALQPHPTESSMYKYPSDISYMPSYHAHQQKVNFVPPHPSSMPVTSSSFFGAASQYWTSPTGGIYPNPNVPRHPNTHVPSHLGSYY
# Outline: (§1)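 Human transcription factors fused to GST were expressed in yeast, captured on glutathione beads, given DNA barcodes and pooled with a GST-only negative control. Pools were incubated with 200 nmole of a 16-mer random double-stranded DNA library in Tris/NaCl/DTT/glycerol buffer at room temperature for 30 min. They were then washed, crosslinked with 0.1% formaldehyde, proximity-ligated (BsaI/T4 ligase, 1 h, 37 °C), PCR-amplified and sequenced on an Illumina NextSeq500. Binding signal is each 6-mer's read frequency for a factor divided by its frequency for the GST control.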
# ELK1 = target: T2, ELK1 (Homo sapiens, UniProt P19419 1-428); settings: protein: recombinant; tags: N-terminal GST; dsDNA, one strand shown
# T2 sequence: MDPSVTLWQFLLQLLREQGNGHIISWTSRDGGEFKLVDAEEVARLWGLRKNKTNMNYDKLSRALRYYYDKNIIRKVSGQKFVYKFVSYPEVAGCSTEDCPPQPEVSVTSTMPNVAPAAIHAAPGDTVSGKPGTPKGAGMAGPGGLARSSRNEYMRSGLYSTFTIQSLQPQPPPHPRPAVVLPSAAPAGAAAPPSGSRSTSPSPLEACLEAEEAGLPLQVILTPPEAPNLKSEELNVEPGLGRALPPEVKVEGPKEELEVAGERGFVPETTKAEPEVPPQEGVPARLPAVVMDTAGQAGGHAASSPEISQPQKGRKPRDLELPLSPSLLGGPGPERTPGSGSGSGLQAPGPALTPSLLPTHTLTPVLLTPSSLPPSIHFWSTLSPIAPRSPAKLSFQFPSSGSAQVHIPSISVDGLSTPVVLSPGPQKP
# Outline: as §1
# GABPA = target: T3, GABPA (Homo sapiens, UniProt Q06546 1-454); settings: protein: recombinant; tags: N-terminal GST; dsDNA, one strand shown
# T3 sequence: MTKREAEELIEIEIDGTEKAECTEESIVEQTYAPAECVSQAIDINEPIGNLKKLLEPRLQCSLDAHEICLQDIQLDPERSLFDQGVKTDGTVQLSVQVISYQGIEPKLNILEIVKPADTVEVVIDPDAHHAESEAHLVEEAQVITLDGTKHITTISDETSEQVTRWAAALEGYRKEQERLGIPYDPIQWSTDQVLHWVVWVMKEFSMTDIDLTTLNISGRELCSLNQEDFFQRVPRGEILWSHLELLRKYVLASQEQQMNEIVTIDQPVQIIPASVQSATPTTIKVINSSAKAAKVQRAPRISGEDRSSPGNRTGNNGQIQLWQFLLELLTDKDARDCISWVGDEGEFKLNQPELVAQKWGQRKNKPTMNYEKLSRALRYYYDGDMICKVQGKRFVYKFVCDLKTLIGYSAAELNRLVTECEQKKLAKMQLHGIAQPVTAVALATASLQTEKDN
# Outline: as §1
# ERG = target: T4, ERG (Homo sapiens, UniProt P11308 1-479); settings: protein: recombinant; tags: N-terminal GST; dsDNA, one strand shown
# T4 sequence: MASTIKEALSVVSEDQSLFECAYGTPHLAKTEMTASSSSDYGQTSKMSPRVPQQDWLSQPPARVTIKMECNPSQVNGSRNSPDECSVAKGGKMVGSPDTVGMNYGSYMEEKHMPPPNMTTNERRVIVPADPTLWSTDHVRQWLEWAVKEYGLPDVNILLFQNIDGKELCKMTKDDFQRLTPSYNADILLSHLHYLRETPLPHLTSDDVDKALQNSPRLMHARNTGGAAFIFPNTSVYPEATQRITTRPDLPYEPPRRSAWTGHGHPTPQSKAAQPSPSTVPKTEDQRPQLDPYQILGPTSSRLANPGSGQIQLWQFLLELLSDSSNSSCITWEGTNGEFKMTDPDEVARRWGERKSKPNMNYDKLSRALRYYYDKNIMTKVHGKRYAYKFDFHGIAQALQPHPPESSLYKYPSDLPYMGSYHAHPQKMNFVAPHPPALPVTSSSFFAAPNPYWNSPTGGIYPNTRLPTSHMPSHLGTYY
# Outline: as §1
# ELF1 = ELF1 (Homo sapiens, UniProt P32519 1-619); settings: protein: recombinant; tags: N-terminal GST; dsDNA, one strand shown
# Outline: as §1
# EHF = target: T5, EHF (Homo sapiens, UniProt Q9NZC4 1-300); settings: protein: recombinant; tags: N-terminal GST; dsDNA, one strand shown
# T5 sequence: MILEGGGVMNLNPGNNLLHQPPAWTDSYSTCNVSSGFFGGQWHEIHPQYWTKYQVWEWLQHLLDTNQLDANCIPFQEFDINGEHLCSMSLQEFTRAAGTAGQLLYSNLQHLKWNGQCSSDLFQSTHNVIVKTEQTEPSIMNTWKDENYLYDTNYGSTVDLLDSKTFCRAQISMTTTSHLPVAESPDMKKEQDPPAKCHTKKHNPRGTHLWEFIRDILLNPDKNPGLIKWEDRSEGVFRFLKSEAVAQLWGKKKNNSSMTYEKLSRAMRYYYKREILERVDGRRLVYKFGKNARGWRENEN
# Outline: as §1
# SPI1 = SPI1 (Homo sapiens, UniProt P17947 1-270); settings: protein: recombinant; tags: N-terminal GST; dsDNA, one strand shown
# Outline: as §1
# SPIB = SPIB (Homo sapiens, UniProt Q01892 1-262); settings: protein: recombinant; tags: N-terminal GST; dsDNA, one strand shown
# Outline: as §1
# ELK3 = target: T6, ELK3 (Homo sapiens, UniProt P41970 1-407); settings: protein: recombinant; tags: N-terminal GST; dsDNA, one strand shown
# T6 sequence: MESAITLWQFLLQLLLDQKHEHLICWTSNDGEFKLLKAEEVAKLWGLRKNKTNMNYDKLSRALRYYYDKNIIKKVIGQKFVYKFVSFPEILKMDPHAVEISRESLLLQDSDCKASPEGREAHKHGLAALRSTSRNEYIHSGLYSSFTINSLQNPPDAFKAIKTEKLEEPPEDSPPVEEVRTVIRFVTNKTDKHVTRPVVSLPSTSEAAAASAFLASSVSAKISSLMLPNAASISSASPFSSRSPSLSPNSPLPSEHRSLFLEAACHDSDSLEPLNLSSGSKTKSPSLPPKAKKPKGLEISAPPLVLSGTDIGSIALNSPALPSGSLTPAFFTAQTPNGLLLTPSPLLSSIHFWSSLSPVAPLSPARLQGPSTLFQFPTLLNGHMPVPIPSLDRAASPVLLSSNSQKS
# Outline: as §1
# FEV = target: T7, FEV (Homo sapiens, UniProt Q99581 1-238); settings: protein: recombinant; tags: N-terminal GST; dsDNA, one strand shown
# T7 sequence: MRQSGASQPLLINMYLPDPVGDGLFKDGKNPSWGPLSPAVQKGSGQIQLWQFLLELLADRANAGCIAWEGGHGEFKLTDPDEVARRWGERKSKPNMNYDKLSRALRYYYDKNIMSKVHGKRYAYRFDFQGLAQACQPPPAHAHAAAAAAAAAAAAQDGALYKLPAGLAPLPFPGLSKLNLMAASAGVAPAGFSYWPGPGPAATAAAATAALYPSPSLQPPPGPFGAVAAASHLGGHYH
# Outline: as §1
# ETV5 = ETV5 (Homo sapiens, UniProt P41161 1-510); settings: protein: recombinant; tags: N-terminal GST; dsDNA, one strand shown
# Outline: as §1
# HSF1 = HSF1 (Homo sapiens, UniProt Q00613 1-529); settings: protein: recombinant; tags: N-terminal GST; chain copies: 3; dsDNA, one strand shown
# Outline: as §1
# SPIC = target: T8, SPIC (Homo sapiens, UniProt Q8N5J4 1-248); settings: protein: recombinant; tags: N-terminal GST; dsDNA, one strand shown
# T8 sequence: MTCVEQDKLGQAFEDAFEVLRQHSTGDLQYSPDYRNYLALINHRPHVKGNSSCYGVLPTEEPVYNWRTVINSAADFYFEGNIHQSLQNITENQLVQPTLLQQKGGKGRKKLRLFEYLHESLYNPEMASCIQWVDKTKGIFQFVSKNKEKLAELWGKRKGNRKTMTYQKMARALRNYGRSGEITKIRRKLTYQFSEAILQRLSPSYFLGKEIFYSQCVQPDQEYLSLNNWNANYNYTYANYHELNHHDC
# Outline: as §1
# ELF4 = ELF4 (Homo sapiens, UniProt Q99607 1-663); settings: protein: recombinant; tags: N-terminal GST; dsDNA, one strand shown
# Outline: as §1
# ELK4 = target: T9, ELK4 (Homo sapiens, UniProt P28324-2 1-405); settings: protein: recombinant; tags: N-terminal GST; dsDNA, one strand shown
# T9 sequence: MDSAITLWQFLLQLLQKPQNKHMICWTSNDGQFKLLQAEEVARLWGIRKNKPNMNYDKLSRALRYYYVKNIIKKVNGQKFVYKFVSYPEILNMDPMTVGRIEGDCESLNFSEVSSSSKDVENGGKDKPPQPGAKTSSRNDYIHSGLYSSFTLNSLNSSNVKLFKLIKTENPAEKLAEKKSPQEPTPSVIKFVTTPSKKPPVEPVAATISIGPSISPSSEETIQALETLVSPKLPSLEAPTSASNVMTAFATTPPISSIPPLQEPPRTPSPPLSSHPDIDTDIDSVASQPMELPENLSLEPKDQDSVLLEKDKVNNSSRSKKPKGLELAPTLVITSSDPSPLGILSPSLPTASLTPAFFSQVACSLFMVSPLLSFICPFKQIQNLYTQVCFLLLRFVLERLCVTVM
# Outline: as §1
# ETV2 = target: T10, ETV2 (Homo sapiens, UniProt O00321 1-342); settings: protein: recombinant; tags: N-terminal GST; dsDNA, one strand shown
# T10 sequence: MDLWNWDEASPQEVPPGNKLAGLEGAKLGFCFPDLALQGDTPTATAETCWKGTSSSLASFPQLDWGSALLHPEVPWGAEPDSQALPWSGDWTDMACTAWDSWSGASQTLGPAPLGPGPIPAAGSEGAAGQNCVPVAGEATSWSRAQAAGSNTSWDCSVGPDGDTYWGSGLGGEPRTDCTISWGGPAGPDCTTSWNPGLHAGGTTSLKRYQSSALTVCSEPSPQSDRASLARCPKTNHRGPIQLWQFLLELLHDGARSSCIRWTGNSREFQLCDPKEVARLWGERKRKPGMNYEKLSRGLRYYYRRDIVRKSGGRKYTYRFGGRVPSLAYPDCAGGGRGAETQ
# Outline: as §1
# ELF3 = target: T11, ELF3 (Homo sapiens, UniProt P78545 1-371); settings: protein: recombinant; tags: N-terminal GST; dsDNA, one strand shown
# T11 sequence: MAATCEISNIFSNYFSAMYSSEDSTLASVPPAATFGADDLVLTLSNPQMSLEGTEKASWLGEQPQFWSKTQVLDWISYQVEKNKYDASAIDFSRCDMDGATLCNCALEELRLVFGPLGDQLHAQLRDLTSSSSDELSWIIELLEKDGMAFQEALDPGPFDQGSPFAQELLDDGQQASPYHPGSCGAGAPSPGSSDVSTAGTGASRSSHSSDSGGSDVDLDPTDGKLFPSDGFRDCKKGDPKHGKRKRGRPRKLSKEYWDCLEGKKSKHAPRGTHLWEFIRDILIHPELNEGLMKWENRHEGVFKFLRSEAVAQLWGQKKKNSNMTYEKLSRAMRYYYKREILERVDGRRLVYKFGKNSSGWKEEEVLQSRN
# Outline: as §1
# CRX = CRX (Homo sapiens, UniProt O43186 1-299); settings: protein: recombinant; tags: N-terminal GST; dsDNA, one strand shown
# Outline: as §1
# ETV1 = ETV1 (Homo sapiens, UniProt P50549 1-477); settings: protein: recombinant; tags: N-terminal GST; dsDNA, one strand shown
# Outline: as §1
# Chain of HSF1 (Q00613 whole entry): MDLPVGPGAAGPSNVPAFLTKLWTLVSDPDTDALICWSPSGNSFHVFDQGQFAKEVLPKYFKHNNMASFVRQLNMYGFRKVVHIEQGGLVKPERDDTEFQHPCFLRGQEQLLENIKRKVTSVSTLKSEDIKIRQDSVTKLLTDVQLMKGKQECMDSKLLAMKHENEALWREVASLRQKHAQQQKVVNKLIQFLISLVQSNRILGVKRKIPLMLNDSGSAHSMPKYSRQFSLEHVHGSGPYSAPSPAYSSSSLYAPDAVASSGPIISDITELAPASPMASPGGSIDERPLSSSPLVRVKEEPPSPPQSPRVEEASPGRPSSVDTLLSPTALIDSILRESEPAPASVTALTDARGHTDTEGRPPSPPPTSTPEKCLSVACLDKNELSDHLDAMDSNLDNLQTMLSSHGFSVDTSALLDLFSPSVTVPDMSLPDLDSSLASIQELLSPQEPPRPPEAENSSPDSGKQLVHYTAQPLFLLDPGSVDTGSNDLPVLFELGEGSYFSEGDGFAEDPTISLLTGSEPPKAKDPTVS
# Chain of CRX (O43186 whole entry): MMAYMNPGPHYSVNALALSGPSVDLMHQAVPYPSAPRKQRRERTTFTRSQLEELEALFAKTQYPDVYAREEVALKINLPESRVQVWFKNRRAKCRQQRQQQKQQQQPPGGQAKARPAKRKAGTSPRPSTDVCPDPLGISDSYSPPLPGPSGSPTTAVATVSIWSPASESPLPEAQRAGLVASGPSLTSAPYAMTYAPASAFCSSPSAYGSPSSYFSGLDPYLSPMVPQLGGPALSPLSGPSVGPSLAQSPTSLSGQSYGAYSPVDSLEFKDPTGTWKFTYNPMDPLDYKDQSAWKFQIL
# Chain of SPIB (Q01892 whole entry): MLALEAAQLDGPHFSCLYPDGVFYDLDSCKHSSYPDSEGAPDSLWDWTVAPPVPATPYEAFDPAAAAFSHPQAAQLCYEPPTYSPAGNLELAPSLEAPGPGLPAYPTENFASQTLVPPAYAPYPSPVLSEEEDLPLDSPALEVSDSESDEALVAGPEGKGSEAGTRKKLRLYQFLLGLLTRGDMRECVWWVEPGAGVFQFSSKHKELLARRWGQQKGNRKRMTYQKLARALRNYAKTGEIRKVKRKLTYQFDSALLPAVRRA
# Chain of ELF1 (P32519 whole entry): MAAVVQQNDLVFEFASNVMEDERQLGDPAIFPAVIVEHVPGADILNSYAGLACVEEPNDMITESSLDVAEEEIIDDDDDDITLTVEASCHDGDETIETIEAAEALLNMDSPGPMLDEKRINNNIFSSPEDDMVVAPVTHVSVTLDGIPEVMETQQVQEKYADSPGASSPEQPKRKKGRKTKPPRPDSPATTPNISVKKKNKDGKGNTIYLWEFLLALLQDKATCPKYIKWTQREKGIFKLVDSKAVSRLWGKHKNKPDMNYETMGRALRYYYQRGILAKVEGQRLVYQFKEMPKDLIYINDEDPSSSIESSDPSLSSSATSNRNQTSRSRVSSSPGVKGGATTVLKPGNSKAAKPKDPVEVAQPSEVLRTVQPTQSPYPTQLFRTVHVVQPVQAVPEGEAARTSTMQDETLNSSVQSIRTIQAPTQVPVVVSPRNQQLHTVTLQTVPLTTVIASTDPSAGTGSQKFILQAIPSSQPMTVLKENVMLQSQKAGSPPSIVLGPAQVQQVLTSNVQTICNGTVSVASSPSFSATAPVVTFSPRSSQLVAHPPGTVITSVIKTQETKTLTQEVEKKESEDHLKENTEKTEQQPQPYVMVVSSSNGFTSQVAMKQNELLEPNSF
# Chain of ELF4 (Q99607 whole entry): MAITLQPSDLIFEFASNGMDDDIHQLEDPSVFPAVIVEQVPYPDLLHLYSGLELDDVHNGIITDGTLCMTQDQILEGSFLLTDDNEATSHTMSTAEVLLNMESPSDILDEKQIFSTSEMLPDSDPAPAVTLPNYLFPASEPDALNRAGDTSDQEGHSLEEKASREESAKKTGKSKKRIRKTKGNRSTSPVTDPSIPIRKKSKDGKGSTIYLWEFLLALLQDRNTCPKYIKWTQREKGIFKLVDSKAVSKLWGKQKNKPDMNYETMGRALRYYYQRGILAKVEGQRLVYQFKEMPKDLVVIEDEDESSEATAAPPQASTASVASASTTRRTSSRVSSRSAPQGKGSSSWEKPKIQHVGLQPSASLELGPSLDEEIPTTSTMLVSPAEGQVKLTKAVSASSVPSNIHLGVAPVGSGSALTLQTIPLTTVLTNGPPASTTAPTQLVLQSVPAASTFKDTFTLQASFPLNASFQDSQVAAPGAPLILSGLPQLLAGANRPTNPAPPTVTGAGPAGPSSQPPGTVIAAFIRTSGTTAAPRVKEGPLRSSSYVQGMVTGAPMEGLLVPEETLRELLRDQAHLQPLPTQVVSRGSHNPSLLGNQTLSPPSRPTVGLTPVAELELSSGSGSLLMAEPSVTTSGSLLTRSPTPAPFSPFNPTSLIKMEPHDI
# Chain of ETV1 (P50549 whole entry): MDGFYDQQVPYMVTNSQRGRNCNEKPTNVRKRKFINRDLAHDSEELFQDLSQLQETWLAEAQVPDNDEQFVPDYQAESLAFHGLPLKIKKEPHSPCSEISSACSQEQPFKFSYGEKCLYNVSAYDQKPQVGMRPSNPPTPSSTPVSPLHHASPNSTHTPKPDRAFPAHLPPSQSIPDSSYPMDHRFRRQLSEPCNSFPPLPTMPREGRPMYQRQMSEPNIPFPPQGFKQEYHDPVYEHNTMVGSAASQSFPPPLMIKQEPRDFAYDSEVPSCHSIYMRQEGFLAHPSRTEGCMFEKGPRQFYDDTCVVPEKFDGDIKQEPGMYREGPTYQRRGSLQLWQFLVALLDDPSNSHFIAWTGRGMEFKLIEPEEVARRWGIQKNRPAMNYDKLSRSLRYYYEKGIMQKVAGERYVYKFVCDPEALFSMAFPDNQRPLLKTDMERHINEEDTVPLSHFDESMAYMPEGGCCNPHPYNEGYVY
# Chain of ETV5 (P41161 whole entry): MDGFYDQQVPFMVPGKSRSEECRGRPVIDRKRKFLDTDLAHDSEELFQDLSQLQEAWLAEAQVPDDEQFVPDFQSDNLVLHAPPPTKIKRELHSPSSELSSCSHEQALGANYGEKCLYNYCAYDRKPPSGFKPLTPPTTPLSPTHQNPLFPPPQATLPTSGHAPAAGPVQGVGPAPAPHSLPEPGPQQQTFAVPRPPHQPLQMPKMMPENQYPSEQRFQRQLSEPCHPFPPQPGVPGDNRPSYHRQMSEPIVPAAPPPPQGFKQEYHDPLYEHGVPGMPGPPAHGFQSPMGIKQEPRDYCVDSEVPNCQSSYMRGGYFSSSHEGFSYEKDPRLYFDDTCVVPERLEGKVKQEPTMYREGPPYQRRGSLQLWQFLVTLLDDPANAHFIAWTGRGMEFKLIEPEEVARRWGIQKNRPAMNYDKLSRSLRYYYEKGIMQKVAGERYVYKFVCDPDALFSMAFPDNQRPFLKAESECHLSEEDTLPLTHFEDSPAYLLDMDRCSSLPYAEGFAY
sequence,measurement,setting,value
ACTACG,binding signal,FLI1,"1.33 fold enrichment (6-mer frequency, TF over GST control)"
same,binding signal,ELK1,"1.28 fold enrichment (6-mer frequency, TF over GST control)"
same,binding signal,GABPA,"1.32 fold enrichment (6-mer frequency, TF over GST control)"
same,binding signal,ERG,"1.24 fold enrichment (6-mer frequency, TF over GST control)"
same,binding signal,ELF1,"1.34 fold enrichment (6-mer frequency, TF over GST control)"
same,binding signal,EHF,"1.36 fold enrichment (6-mer frequency, TF over GST control)"
same,binding signal,SPI1,"1.26 fold enrichment (6-mer frequency, TF over GST control)"
same,binding signal,SPIB,"1.47 fold enrichment (6-mer frequency, TF over GST control)"
same,binding signal,ELK3,"1.32 fold enrichment (6-mer frequency, TF over GST control)"
same,binding signal,FEV,"1.34 fold enrichment (6-mer frequency, TF over GST control)"
same,binding signal,ETV5,"1.27 fold enrichment (6-mer frequency, TF over GST control)"
same,binding signal,HSF1,"1.09 fold enrichment (6-mer frequency, TF over GST control)"
same,binding signal,SPIC,"1.12 fold enrichment (6-mer frequency, TF over GST control)"
same,binding signal,ELF4,"1.26 fold enrichment (6-mer frequency, TF over GST control)"
same,binding signal,ELK4,"1.32 fold enrichment (6-mer frequency, TF over GST control)"
same,binding signal,ETV2,"1.33 fold enrichment (6-mer frequency, TF over GST control)"
same,binding signal,ELF3,"1.28 fold enrichment (6-mer frequency, TF over GST control)"
same,binding signal,CRX,"1.08 fold enrichment (6-mer frequency, TF over GST control)"
same,binding signal,ETV1,"1.25 fold enrichment (6-mer frequency, TF over GST control)"
